# Results published in PubChem BioAssay AID1825 (The Scripps Research Institute Molecular Screening Center, 2009).
# Among all 290,000 compounds or so, about 2,300 (0.79%) were called active. Rule as the data show it: active = inhibition above about 22%; inactive = the rest. The entries come from a sample that favours actives as a whole.
# Assay: IEC-6 cell viability reduction – luminescence, cytotoxicity control for KLF5 inhibitor project, primary screen (AID 1825);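 also: 0% = plate median of test compound wells and 100% = cytotoxic reference compound wells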
# Conditions: IEC-6 cytotoxicity, at 5 µM, stronger effect = higher value
row,SMILES,inhibition
1,Cc1cccc(NC(=O)c2ccc([N+](=O)[O-])o2)c1,66.2% (active)
2,COc1cccc(C(=O)Nc2ccc(N3CCCC3)cc2)c1,24.2% (active)
3,CN(C)c1ccc(/C=N\S(=O)(=O)c2ccccc2)cc1,-2.3% (inactive)
4,CCc1ccc2[nH]c(=O)c(Cc3ccccc3)c(O)c2c1,-0.4% (inactive)
5,CCOc1ncccc1C(=O)NCCc1ccc(OC)cc1,22% (active)
6,COc1ccc(Nc2cc(C)nc(-n3nc(C)cc3C)n2)cc1,84.8% (active)
7,O=C1NC(Nc2nc3ccccc3s2)(C(F)(F)F)C(=O)N1C1CCCCC1 (stereo not given),28.2% (active)
8,COc1ccccc1NC(=O)CN(c1ccccc1OC)S(=O)(=O)c1ccccc1,-4.1% (inactive)
9,COc1cc2c(cc1O)[C@H](Cc1ccc(Oc3cc(C[C@@H]4NCCc5cc(OC)c(O)cc54)ccc3O)cc1)NCC2,1.5% (inactive)
10,CC(C)c1cc(C(=O)N/N=C/c2ccoc2)c(O)c(C(C)C)c1,-1.3% (inactive)
11,COc1ccccc1CNC(=O)C1CCN(S(=O)(=O)c2ccc3c(c2)CC(C)N3C(=O)C2CC2)CC1 (stereo not given),3.9% (inactive)
12,CN1C(=O)c2ccc(C(=O)Nc3ccc(Br)cn3)cc2C1=O,5.5% (inactive)
13,CCOC(=O)CNc1nc(Cl)nc(Nc2ccc(OC)cc2OC)n1,6.5% (inactive)
14,CC(=O)Nc1ccc(Nc2c3ccccc3nc3ccccc23)cc1,95.3% (active)
15,Cc1cc(C(C)(C)C)n2nc(C)c(-c3ccccc3)c2n1,0.2% (inactive)
16,CSc1ncccc1C(=O)Nc1ccc(C)cn1,4.3% (inactive)
17,O=C(N=C1SC2CS(=O)(=O)CC2N1c1cc(Cl)ccc1Cl)C1CC1 (stereo not given),-6.4% (inactive)
18,COC(=O)CNC(=O)c1ccccc1F,-2.1% (inactive)
19,CC(=O)Nc1c2c(nn1-c1cccc(C)c1)CSC2,2.5% (inactive)
20,O=C1C(=O)N(CC2COc3ccccc3O2)c2ccccc21 (stereo not given),65.8% (active)
21,COc1ccc(C2=NOC(C(=O)NCc3ccco3)C2)cc1OC (stereo not given),43.3% (active)
22,O=C(N/N=C/c1coc2ccccc2c1=O)c1cc2ccccc2o1,4.7% (inactive)
23,Cc1cc(C(=O)NC2CC(C)(C)Cc3c2cnn3-c2ccccc2)n[nH]1 (stereo not given),7.1% (inactive)
24,Clc1cccc(N=C2NN=C(c3ccc4c(c3)OCCO4)CS2)c1,-1.6% (inactive)

row,SMILES,inhibition
1,COCCN1C(=O)N(c2ccc(Cl)cc2)C(=O)C1CC(=O)Nc1cc(OC)cc(OC)c1 (stereo not given),-2.6% (inactive)
2,COc1ccc(-c2nc3n(c(=O)c2C#N)CCS3)c(OC)c1,1.6% (inactive)
3,O=C(N/N=C/c1c[nH]c2ccccc12)c1cc2ccccc2o1,12.6% (inactive)
4,COc1ccccc1CCNS(=O)(=O)c1cn(C)nc1C,-1.7% (inactive)
5,Cc1ccc(-n2ncc3c2CCCC3NC(=O)c2cnccn2)cc1C (stereo not given),3.7% (inactive)
6,CCOc1cc(/C=C/c2nc3ccccc3c(=O)[nH]2)cc(Br)c1OC,48.7% (active)
7,Cc1cccc(NC(=S)NC(=O)c2ccc(Br)o2)c1,1.6% (inactive)
8,COc1ccc(/C=N/N(C)C2=NS(=O)(=O)c3ccccc32)cc1OC,-2.2% (inactive)
9,S=C(c1ccc(-c2ccccc2)o1)N1CCCCC1,1.6% (inactive)
10,O=C(CNC(=O)c1cccs1)N/N=C/c1cccc(Br)c1,-5.3% (inactive)
11,Cc1ccc(C)c(Cn2cnc3c(oc4ccccc43)c2=O)c1,19.8% (inactive)
12,O=C(CSc1nnc(CNC(=O)c2ccc(F)cc2)o1)Nc1ccc2c(c1)OCO2,8.3% (inactive)
13,O=C(/C=C/Sc1ncn[nH]1)c1ccc(Cl)cc1,96.3% (active)
14,CC(C)(C)c1cc2cccnc2n1Cc1cccc(F)c1,-9.9% (inactive)
15,Cc1[nH]c2ccc(C(=O)N3CCN(C)CC3)cc2c1C,0.4% (inactive)
16,Cc1onc(NC(=O)c2ccc([N+](=O)[O-])o2)c1Br,46.1% (active)
17,CCOc1ccc(NC(=O)CCC(=O)NNC(=O)NC2CCCCC2)cc1,-7.2% (inactive)
18,O=c1c2c(-c3ccccc3)ccnc2[nH]n1-c1ccccc1,-0.7% (inactive)
19,CN1C2CCC1CC(NC(=O)c1ccc([N+](=O)[O-])cc1)C2 (stereo not given),5% (inactive)
20,CCOc1cccc(-n2nnnc2-c2ccc(OC)cc2)c1,58.4% (active)
21,COc1cc(C(=O)OC2CCOC2=O)c([N+](=O)[O-])cc1OC (stereo not given),-4% (inactive)
22,COc1ccc(N2CC(C(=O)N[C@@H](C)C(=O)N3CCCCC3)CC2=O)cc1 (stereo not given in full),4.5% (inactive)
23,COc1ccc(NC(=O)c2cccc(Cl)c2)c[n+]1[O-],2.7% (inactive)
24,COc1ccc(S(=O)(=O)N(CC(=O)N/N=C/c2ccccc2C(=O)O)c2ccccc2OC)cc1,2.9% (inactive)

row,SMILES,inhibition
1,Cc1cc(C)n2nc(C(=O)NC(C)(C)C)nc2n1,3.3% (inactive)
2,CN(c1ccccc1)S(=O)(=O)c1ccc(Cl)c(C(=O)OCC(=O)NCc2ccco2)c1,-4.1% (inactive)
3,Nc1nonc1-n1nnc(C(=O)N/N=C\c2ccncc2)c1CN1CCCCC1,-0.8% (inactive)
4,NS(=O)(=O)c1ccccc1NC(=O)c1c(O)c2ccccc2[nH]c1=O,-0.5% (inactive)
5,COc1ccccc1Nc1ncnc2c1oc1ccccc12,-0.2% (inactive)
6,CN(NC(=O)c1ccccc1)c1nc2ccccc2nc1C(F)(F)F,-0.3% (inactive)
7,CCOC(=O)N1CCN(C(=O)c2cn(C)c3ccc(S(=O)(=O)N(CC)CC)cc3c2=O)CC1,-5.4% (inactive)
8,CSc1nnc(NC(=O)c2nc(S(=O)(=O)Cc3ccc(C)cc3)ncc2Cl)s1,55% (active)
9,O=C(NC(Nc1nc2ccc([N+](=O)[O-])cc2s1)(C(F)(F)F)C(F)(F)F)c1ccccc1,28% (active)
10,O=C(Nc1ccccc1Cl)/C(Cl)=C(\Cl)S(=O)c1ccccc1 (stereo not given),96.8% (active)
11,S=c1[nH]c(-c2cccs2)cn1-c1ccccc1,-0.4% (inactive)
12,CCOCCCNc1nc(-c2ccccc2)nc2ccccc12,-4% (inactive)
13,CCOn1c(SC(C)C)nc2ccccc2c1=O,-3.8% (inactive)
14,COc1ccccc1C(C)NC(=O)Cc1ccsc1 (stereo not given),1.9% (inactive)
15,CCCC1=Nc2cc(C(=O)NCc3ccco3)ccc2Sc2ccccc21,62.9% (active)
16,Cc1ccc(-n2ncc3c2CC(C)(C)CC3NC(=O)Cc2c(C)noc2C)cc1 (stereo not given),4% (inactive)
17,CCC(=C/c1sc2ccc3ccccc3c2[n+]1C)/C=C1\Sc2ccc3ccccc3c2N1C,32.2% (active)
18,COCCNc1ncnc2c1nc1n2CCCC1,2.4% (inactive)
19,CCCCN(CCCC)CCCNC(=O)CN1C(=O)COc2ccc(S(=O)(=O)N3CCC(C)CC3)cc21,7.2% (inactive)
20,COc1ccc(CNC(=O)C(C)n2nc(C)c3c(C)n(-c4ccccc4)nc3c2=O)c(OC)c1 (stereo not given),0.3% (inactive)
21,Cc1cnc(C(=O)Oc2cccc(Cl)c2Cl)cn1,5.1% (inactive)
22,C/C(=N\NC(=O)Cc1ccc(Cl)cc1)c1ccccn1,-2.8% (inactive)
23,CCOc1ccc(Cn2nnc(C(=O)NCc3ccccc3)c2N)cc1,4.7% (inactive)
24,O=C(Nc1nnc(S(=O)(=O)N2CCOCC2)s1)c1cccc(Br)c1,0.3% (inactive)

row,SMILES,inhibition
1,COc1ccc2cc(S(=O)(=O)Nc3ccccn3)ccc2c1,1.9% (inactive)
2,COc1ccc(CC(=O)N/N=C(\C)c2ccccn2)cc1,2% (inactive)
3,COc1cccc(OC)c1C(=O)Nc1c(C(=O)N2CCN(c3ccccn3)CC2)oc2ccccc12,0% (inactive)
4,CCOC(=O)c1c(C)[nH]c(C)c1S(=O)(=O)N(C)CC(=O)Nc1ccccc1C,-0.8% (inactive)
5,COc1ccccc1-c1nc(C#N)c(N2CCC(C(N)=O)CC2)o1,0.7% (inactive)
6,CC(C)c1cc(C(=O)O)n[nH]1,1.7% (inactive)
7,CCOC(=O)C1=C(N)N2C(=O)C(C)SC2=C(C(=O)OCC)C1c1cc(OC)c(OC)c(OC)c1 (stereo not given),25.5% (active)
8,COc1ccc(NC(=O)c2cccc3c2C(=O)N(CC2CCCO2)C3)cc1OC (stereo not given),-0.8% (inactive)
9,O=C(c1cc2sccc2n1Cc1ccc(F)cc1)N1CCc2ccccc21,1.8% (inactive)
10,Cc1ccc(-c2cc(=O)c3ccc(F)cc3[nH]2)cc1,-6.3% (inactive)
11,O=C(Cc1cccs1)Nc1ccc([N+](=O)[O-])cc1,-0.5% (inactive)
12,CCCc1cc(=O)oc2c(C)c(OCC(=O)NCc3ccccn3)ccc12,-5.9% (inactive)
13,CCC(Cc1ccccc1)NS(=O)(=O)c1ccc2c(c1)NC(=O)CS2 (stereo not given),2.9% (inactive)
14,O=C(Cc1ccc([N+](=O)[O-])cc1)Nc1ccc(C(=O)N2CCOCC2)cc1,-2.8% (inactive)
15,COC1=C(N2CCOCC2)C(=O)c2ccccc2C1=O,-1.6% (inactive)
16,Cc1cccc(C(=O)N2CCN(S(=O)(=O)N3CCCCC3)CC2)c1,-0.2% (inactive)
17,COc1ccc(Cl)cc1NC(=O)CN(C)Cc1ccc(OC)c(OC)c1,5.1% (inactive)
18,Cc1cccc(-n2ncc(Cl)c(Cl)c2=O)c1,97.5% (active)
19,CCCOc1ccc(C2=CSC3=NCCN23)cc1Cl,-2.6% (inactive)
20,Fc1cccc(CSc2nnc3ccc(-c4ccncc4)nn23)c1,-4% (inactive)
21,COc1ccc(/C=C/C(=O)Nc2ccc(C34CC5CC(CC(O)(C5)C3)C4)cc2)cc1OC,18.5% (inactive)
22,COC(=O)c1sccc1NS(=O)(=O)c1ccc(F)cc1F,1% (inactive)
23,CC(C)OC(=O)CN1C(=O)c2ccccc2C1=O,1.2% (inactive)
